From PubChem
An excerpt weighted towards active compounds, which were near 10% of everything screened.
VP16 counter: Gal4-VP16 reporter inhibition counter-screen. Drosophila S2 Gal4-VP16 UAS-luciferase, luminescence, 20 h. 310,000 compounds, 3.5% hits. Potency, µM (doses to about 53.6 µM), for the others: at the top dose activity, negative = inhibition, actives largely listed as inhibitors;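 note: Gal4-VP16 expression switched on by copper sulfate through the metallothionein promoter; % is set by controls: 0 for no effect and ±100 for the full control effect; nearly all actives have a fitted effect of over 50% in size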
SW480 rereplic: DNA re-replication induction in SW480 cells. SW480 DNA re-replication, Hoechst DNA content imaging, 48 h. Potency, µM (series often up to 46.1 µM), without a hit: top-dose re-replication activation, most hits filed as activators. 340,000 compounds, 1.8% hits. AID 624297; note: % of control where 0% means no effect; nearly all actives have a fitted effect of over 55% in size
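250 cells/well; 23 nL cpd via pin tool; 48 hr, 37 C, 5% CO2; Hoechst 40 min; imager read of total nuclear intensity, ex 405/em 500-530 nm.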
MCF10A rerep: inducers of DNA re-replication in MCF 10A breast cells; 350,000 compounds, 2.9% hits; MCF 10A DNA re-replication, Hoechst nuclear intensity, 48 h; Potency, µM (highest dose often 46.1 µM), for the others: at the top dose activity, positive = re-replication, actives largely listed as activators; AID 624296; note: % of control where 0% means no effect; nearly all actives have a fitted effect of over 50% in size
RORgamma inh: ROR gamma (mouse) transcription inhibition. P51450. Drosophila S2 Gal4-RORgamma UAS-luciferase reporter, 20 h. Potency, µM (top dose mostly 53.6 µM), inactives show at the top dose activity change, negative = inhibition, usual class: inhibitors. 310,000 compounds, 5.4% hits. AID 2551; note: % is set by controls: 0 for no effect and ±100 for the full control effect; nearly all actives have a fitted effect of over 60% in size
Target sequence (P51450 whole entry, looked up, the tested form may be a part): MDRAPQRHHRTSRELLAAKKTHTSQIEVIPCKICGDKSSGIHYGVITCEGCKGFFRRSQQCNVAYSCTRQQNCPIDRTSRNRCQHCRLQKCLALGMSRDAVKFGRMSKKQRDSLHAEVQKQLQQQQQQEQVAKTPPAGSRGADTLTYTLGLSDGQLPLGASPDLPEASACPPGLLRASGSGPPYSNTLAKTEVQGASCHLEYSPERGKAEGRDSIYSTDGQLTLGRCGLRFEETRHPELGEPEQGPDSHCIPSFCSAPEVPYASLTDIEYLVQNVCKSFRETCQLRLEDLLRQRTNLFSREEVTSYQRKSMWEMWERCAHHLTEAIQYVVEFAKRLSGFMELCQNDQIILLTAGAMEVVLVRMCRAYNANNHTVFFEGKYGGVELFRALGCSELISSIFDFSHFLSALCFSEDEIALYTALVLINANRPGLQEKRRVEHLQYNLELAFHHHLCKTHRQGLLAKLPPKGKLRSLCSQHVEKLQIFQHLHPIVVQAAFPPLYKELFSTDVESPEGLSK
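Schneider cells (Drosophila), stable Gal4 DBD–ROR gamma + UAS-luc; 1 hr cmpd preincubation; Cu2+ induction 700 uM final; 20 hr ambient; luminescence.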
ELG1 repair inh: blocks ELG1-dependent DNA repair in HEK293T cells | Potency, µM (top dose mostly 46.1 µM), without a hit: at the highest dose activity change, negative = inhibition, actives largely listed as inhibitors | HEK293T ELG1-luciferase reporter, luminescence, 16 h; DNA damage induced by 5-fluorouridine | 330,000 compounds, 2.3% hits | AID 504467; note: % is set by controls: 0 for no effect and ±100 for the full control effect; nearly all actives have a fitted effect of over 55% in size
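Reporter activity after DNA damage by 5-fluorouridine is monitored. Compound-treated cells incubate 16 hr at 37 °C, then ONE-Glo is added for 30 min before luminescence reading.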
Numbers without * were called inactive; ? = inconclusive; / = not tested or not shown; [ ] = remark or other dose. Calls come from the whole dose curve; as a rule, active = well fitted curve in the direction sought with a large enough effect; inconclusive = small, poorly fitted or top-dose-only effect, or another doubt; inactive = no such curve, though single readings can be large; an effect the other way counts as inactive or inconclusive. Potency is the fitted concentration of half-maximal effect.

SMILES	VP16 counter	SW480 rereplic	MCF10A rerep	RORgamma inh	ELG1 repair inh
O=C(NCc1ccco1)/C(=C/c1cccc(C(F)(F)F)c1)c1nc2ccccc2[nH]1	-4%	?	23µM*	23%	-27%
COc1ccc(CCn2c(C)cc(C(=O)CCl)c2C)cc1OC	20µM*	5.8µM*	6.5µM*	11µM*	-16%
O=c1c(-c2cccs2)nc2cnc(N3CCNCC3)nc2n1C1CC1	?	/	/	-2%	/
COc1cccc(C(=O)Oc2c(CN3CCOCC3)cc(Cl)c3cccnc23)c1	4.5µM*	26%	14%	2.8µM*	18µM*
CCC(=O)c1ccc(OCc2ccc(C(=O)c3ccccc3)cc2)cc1	7.1µM*	9%	-7%	?	?
O=C1CS/C(=N/N=C/c2c[nH]c3ccccc23)N1	-8%	129%	18µM*	-28%	5%
C[C@H](NC(=O)c1nc[nH]c1C(=O)NCc1ccc(CNC(=O)OC(C)(C)C)cc1)c1ccccc1	/	4%	15µM*	/	18µM*
CCNc1nc(OC)nc(N2CCC(Cc3ccccc3)CC2)n1	?	-2%	11%	?	3%
COc1ccc(OC)c(NC(=O)c2ccc(-c3cccs3)cc2)c1	1%	23%	19%	?	11%
CC(C)n1nc(C(=O)Nc2cccc(S(=O)(=O)N3CCOCC3)c2)c2ccccc2c1=O	/	-12%	-1%	/	?
OC[C@H](S)CS	?	17%	9.4µM*	0%[10 µM]	/
O=C(O)c1ccccc1Nc1cc(Cl)cc(Cl)c1	-15%	/	/	40%	/
Cc1ccccc1-c1noc(N)c1C#N	?	5.2µM*	16µM*	5.6µM*	5%
COc1ccc(NC(=O)COC(=O)CN2C(=O)c3ccccc3C2=O)cc1	/	0%	-1%	/	1%
CCOC(=O)c1sc(NC(=O)CSc2nnnn2-c2ccccc2)nc1C	4%	?	-29%	-37%	-8%
CCCOC1CCCN(C(=O)c2cc(COc3ccc(F)c(F)c3)on2)C1 (stereo unspecified)	-3%	11%	?	?	?
CC(C)CN(C(=O)COC(=O)c1ccccc1NCc1ccco1)c1c(N)n(Cc2ccccc2)c(=O)[nH]c1=O	/	?	4%	/	-6%
O=C(Nc1nc2c(s1)CCCC2)c1cccc(S(=O)(=O)N2CCCc3ccccc32)c1	13µM*	0%	21%	3.2µM*	-9%
Cc1cc(C(=O)N2CCc3ccccc3C2)n[nH]1	20%	-18%	8%	4%	27%
C=CC[n+]1ccc(/C=C2\C=Cc3cc(C)ccc3N2CC)c2ccccc21	1.3µM*	101%	?	1.3µM*	1.3µM*
O=C1N=C(O)CN1/N=C\c1ccc(-c2ccc([N+](=O)[O-])cc2)o1	-19%	/	/	-15%	/
Oc1c(C(c2ccccc2)N2CCCCC2)sc2ncnn12 (stereo unspecified)	-3%	-10%	4%	7.9µM*	7%
CCOc1ccccc1N1CC(C(=O)Nc2cc(Cl)ccc2-n2cncn2)CC1=O (stereo unspecified)	/	-3%	-2%	/	4%
CCC(C)NC(=O)CSc1nc2ccc(N3CCOCC3)cc2c(=O)n1CCc1ccccc1 (stereo unspecified)	?	/	/	7.9µM*	6%
COc1ccc2nc(-c3ccccc3)nc(SC)c2c1	/	-18%	?	/	/
SMILES	VP16 counter	SW480 rereplic	MCF10A rerep	RORgamma inh	ELG1 repair inh
COc1ccc(/C=C(\NC(=O)c2ccc(OC)cc2)C(=O)Nc2ccccc2C(=O)O)cc1	0%	-23%	3%	0%	-3%
Cc1oc(=O)c(NC(=O)c2cccc(Cl)c2)cc1C(=O)c1ccccc1	5µM*	21µM*	?	4.5µM*	?
COc1ccc(NC(=O)c2cc(S(=O)(=O)N3CCCCC3)ccc2OC)cc1	-4%	-1%	-25%	32%	7%
CSc1ccc(/C=C/c2ccc3cccc(O)c3n2)cc1	?	23%	21µM*	4.5µM*	?
NCCCC[C@H](NC(=O)[C@@H](Cc1ccccc1)NC(=O)[C@H](Cc1c[nH]c2ccccc12)NC(=O)[C@@H](CCCCN)NC(=O)[C@@H](Cc1c[nH]c2ccccc12)NC(=O)[C@@H](N)Cc1cnc[nH]1)C(N)=O	4%	/	/	12%	/
CC(=O)c1cccc(NC(=O)NN2CCN(C)CC2)c1	-4%	5.8µM*	0%	?	2%
CC(=O)Nc1ccccc1OCC(=O)NC(C)c1ccccc1 (stereo unspecified)	-4%	0%	21%	?	7%
COc1cccc(N2CCc3c(C)nc4ccc(Cl)cc4c32)c1	-4%	?	?	-40%	23µM*
O=C(Cc1ccccc1)NCC(=O)Nc1ccccc1Br	5%	-7%	-1%	-11%	?
COc1cc(OC)cc(C(=O)NNC(=O)CCc2nc3ccccc3c(=O)[nH]2)c1	/	?	7%	/	18%
N=c1c(C(=O)NCC2CCCO2)cc2c(=O)n3ccccc3nc2n1Cc1ccc(Cl)cc1 (stereo unspecified)	4%	0.58µM*	?	-2%	?
COc1ccc(CNCc2ccc3ccccc3c2)c(OC)c1	8%	-10%	1%	11%	-23%
COc1ccc(N(C)S(=O)(=O)c2cccc(C(=O)Nc3nnc(C)s3)c2)cc1	/	-13%	?	/	?
C=CCN(c1ccccc1)S(=O)(=O)c1cccc(C(=O)Nc2nc3ccccc3[nH]2)c1	4.5µM*	7%	26%	2.8µM*	23µM*
O=C(COc1cccc(Cl)c1)Nc1nc(-c2ccc(S(=O)(=O)N3CCOCC3)cc2)cs1	-10%	1%	?	22%	23µM*
COc1ccc(C)c(NC(=O)NCCc2cnc[nH]2)c1	0%	3%	-2%	15%	12%
Cc1cc(Nc2ncc(Cl)cc2Cl)n[nH]1	-13%	-18%	1%	11µM*	?
COC(=O)c1sc(S(=O)(=O)NCc2cccs2)c(C(=O)OC)c1C	?	-5%	0%	-23%	15µM*
Cc1ccc2c(c1)N(CC(=O)N1CCN(C3CCCCC3)CC1)C(=O)CO2	2%	-119%	-11%	-17%	-12%
Cn1cccc1C(=O)Nc1nc(-c2ccccn2)cs1	4µM*	?	17%	1.6µM*	?
CN(C)C(=O)N1CCC(C(=O)NC2CCCCCCC2)CC1	-2%	8.2µM*	?	?	4%
Cn1c(C2CCCCC2)nc2ccccc21	?	-54%	?	11µM*	29%
COCCCn1c(=NC(C)=O)c(C#N)cc2c(=O)n3cccc(C)c3nc21	-2%	5.8µM*	18µM*	-1%	-11%
COc1ccc(CN(C(=O)c2cc(=O)c3ccccc3o2)C2CCS(=O)(=O)C2)cc1OC (stereo unspecified)	4%	-18%	0%	1%	9%
COc1ccc(/C=C/C(=O)OCC(=O)NCc2ccccc2)cc1OC	/	16%	23µM*	/	-5%
